Only some compounds are listed: those with a hit (about 9% of all), similar ones and a draw of the others.
KinaseGlo FLuc: Counterscreen for Luciferase (Kinase-Glo TM) Inhibition; Luciferin 4-monooxygenase (Photuris pensylvanica), Q27757; Kinase-Glo luciferase, ATP luminescence, 8 min; Potency, µM (series often up to 38.3 µM), for inactives: top-dose activity change, negative = inhibition, most hits filed as inhibitors; 200,000 tested, 0.28% active; AID 1379, 2008; note: nearly all actives have a fitted effect of over 60% in size
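Compound is pinned into ATP-containing buffer (10 uM ATP, imidazole pH 7.2, 7 mM MgCl2). Kinase-Glo luciferase reagent is then added. Light output is recorded following an 8-min room-temperature incubation.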
ALDH1A1 block: qHTS Assay for Inhibitors of Aldehyde Dehydrogenase 1 (ALDH1A1); AID 1030, 2008; 220,000 tested, 7.3% active; Potency, µM (series often up to 75.3 µM), for the others: top-dose activity, negative = inhibition, actives largely listed as inhibitors; Purified ALDH1A1, NADH fluorescence, propionaldehyde substrate; Aldehyde dehydrogenase 1A1 (Homo sapiens), P00352; active = well fitted inhibition curve with a large enough effect, not every such curve was filed as active; inconclusive = small, poorly fitted or top-dose-only effect, or another doubt; inactive = no such curve, though single readings can be large or run the other way;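 note: plate controls were no enzyme wells and a reference inhibitor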
Target sequence (P00352 whole entry, looked up): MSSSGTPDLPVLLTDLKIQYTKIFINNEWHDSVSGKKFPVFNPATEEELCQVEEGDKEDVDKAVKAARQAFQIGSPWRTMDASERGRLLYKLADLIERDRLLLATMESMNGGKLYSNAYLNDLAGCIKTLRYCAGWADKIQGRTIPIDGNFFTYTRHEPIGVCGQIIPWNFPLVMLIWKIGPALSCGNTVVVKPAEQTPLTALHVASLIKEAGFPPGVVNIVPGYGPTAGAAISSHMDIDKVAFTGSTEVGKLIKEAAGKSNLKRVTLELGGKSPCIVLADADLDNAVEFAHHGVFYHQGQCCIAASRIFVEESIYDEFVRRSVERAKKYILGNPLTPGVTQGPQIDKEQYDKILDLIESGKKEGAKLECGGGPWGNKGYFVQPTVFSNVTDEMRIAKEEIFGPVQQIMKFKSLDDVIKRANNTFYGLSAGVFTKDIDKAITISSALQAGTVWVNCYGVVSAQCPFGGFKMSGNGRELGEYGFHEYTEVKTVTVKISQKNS
Lamin A splicing: qHTS Assay for Modulators of Lamin A Splicing | Potency, µM (doses to about 46.1 µM), without a hit: top-dose ratio change, negative = inhibition, hits mostly inhibitors | HeLa LMNA splicing GFP/RFP minigene ratio, 48 h | 200,000 tested, 0.01% active; active = well fitted inhibition curve with a large enough effect in the signal ratio, with a control signal flat, not every such curve was filed as active; inconclusive = small, poorly fitted or top-dose-only effect, or effect the other way, or a change in a side signal; the % refers to the signal ratio
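S3 HeLa cells stably expressing lamin A-EGFP splicing minigene plus DsRed2, 600 cells/well, 48 h compound exposure at 37C. Laser-scanning cytometry; analysed as GFP (500-530 nm)/RFP (575-640 nm) total intensity ratio; 0.5% DMSO vehicle.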
HPGD block: qHTS Assay for Inhibitors of HPGD (15-Hydroxyprostaglandin Dehydrogenase); 15-hydroxyprostaglandin dehydrogenase [NAD(+)] (Homo sapiens), P15428; purified HPGD, NADH fluorescence kinetic, PGE2 substrate; Potency, µM, for inactives: at the highest dose activity change, negative = inhibition, hits mostly inhibitors; 150,000 tested, 4.3% active; AID 894, 2007; active = well fitted inhibition curve with a large enough effect, not every such curve was filed as active; inconclusive = small, poorly fitted or top-dose-only effect, or another doubt; inactive = no such curve, though single readings can be large or run the other way
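NADH formation kinetics: reaction with 30 uM PGE2 and 1 mM NAD+ (final), 20 nM enzyme, Tris-HCl pH 8 with Tween 20, after 15 min compound preincubation at room temperature. Fluorescence change, last versus first of five reads.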
IMPase Li cell: qHTS Assay for Identifying the Cell-Membrane Permeable IMPase Inhibitors: Potentiation with Lithium. CHO-M1 cells, IP1 TR-FRET (IP-One), carbachol + lithium. Potency, µM (highest dose often 59.4 µM), for the others: at the highest dose activity, negative = IMPase inhibition, actives largely listed as inhibitors. AID 1457, 2008. 210,000 tested, 0.35% active;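 note: IP1 builds up when IMPase is blocked and the TR-FRET signal falls; plate controls were basal vehicle for no effect and high inhibitor control for full effect; nearly all actives have a fitted effect of over 50% in size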
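Lithium-sensitised IP1 accumulation assay; M1-expressing CHO cells treated 30 min at 37C with compound. Competitive antibody detection by time-resolved FRET followed a 10 min room-temperature lysis step.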
An asterisk follows results filed as active; ? = inconclusive; / = no result shown; [ ] = remark or other dose. Unless noted, calls come from the whole dose curve; as a rule, active = well fitted curve in the direction sought with a large enough effect; inconclusive = small, poorly fitted or top-dose-only effect, or another doubt; inactive = no such curve, though single readings can be large; an effect the other way counts as inactive or inconclusive. Unless noted, % is set by controls: 0 for no effect and ±100 for the full control effect; potency is the fitted concentration of half-maximal effect.

SMILES | KinaseGlo FLuc | ALDH1A1 block | Lamin A splicing | HPGD block | IMPase Li cell
COc1ccc(CCNC2CC(=O)N(CCc3ccccc3)C2=O)cc1OC (stereo not given) | -0.3% | ? | 6.8% | -12.4% | 7.4%[38.3 µM]
Cc1ccccc1OCC(=O)OCc1cc(=O)n2nc(C3CC3)sc2n1 | / | / | 2.2%[46 µM] | / | /
O=C(Nc1ccc2snnc2c1)N1CCOCC1 | -4.5% | 6.8% | 0.6% | -14.6% | -7.9%[38.3 µM]
O=C(Nc1cccc(Cl)c1)c1ccc2c(c1)SC1=NS(=O)(=O)CCN12 | -0.7% | ? | ? | / | 2.7%
COCCNC(=O)CCc1nc(-c2ccccc2)no1 | -1.8% | 2.1% | -12.2% | 15.8µM* | 3.4%[38.3 µM]
CN(C)CC#Cc1cncc(C(=O)NNC(=O)Nc2ccc(Cl)cc2)c1 | / | 25.1µM* | ? | / | /
N=C(C[C@@H](O)COc1ccccc1-c1ccccc1)N1CCCCC1 | -3.6% | 4.7% | / | 4.6% | 19.5%
CC(C)Cn1c(-c2ccco2)csc1=Nc1cccnc1 | -2.7% | 12.6µM* | 17.2% | -14.9% | 8.3%[38.3 µM]
Cc1ccc(SCc2cc(=O)[nH]c(/N=C(\N)Nc3ccc(C)c(C)c3)n2)cc1 | -3.5% | 8.91µM* | 2.4% | -14.2% | 9.6%[38.3 µM]
COc1ccc(S(=O)(=O)CC2(O)CCN(C(=O)CC(C)C)CC2)cc1 | -1.1% | ? | 4.9%[46 µM] | / | -4.0%
Cc1oc(-c2ccc(Cl)cc2)cc1-c1nn2c(-c3ccoc3C)nnc2s1 | -3.6% | 20µM* | 11.9% | 25.1µM* | 20.5%[38.3 µM]
O=C(CN(Cc1ccco1)C(=O)CNS(=O)(=O)c1ccccc1)NCc1ccccc1 | 1.1% | 14.1µM* | 6.5% | -19.3% | 11.7%[38.3 µM]
Cc1ccc(C(=O)NC(=S)NNC(=O)c2ccccc2[N+](=O)[O-])cc1 | 1.2% | 22.4µM* | ? | 39.8µM* | -0.9%
CC(C)(C=O)C1=CC(=O)c2ccccc2C1=O | 1.2% | 1.58µM* | ? | 7.08µM* | 28.3%
COC(=O)c1cc(C)nc(Sc2ccccc2N)n1 | / | 3.55µM* | / | / | /
CCC(C)C(NC(=O)C(C)NC(=O)CNC(=O)OC(C)(C)C)C(N)=O (stereo not given) | -1.7% | 12.3% | / | / | 10.0%
O=C(COc1ccccc1)NCc1cccs1 | 7.7% | -0.4% | 21.2% | -26.2% | -1.5%[38.3 µM]
O=C(N/N=C/c1ccc([N+](=O)[O-])o1)C1CC1 | -0.9% | -2.2% | ? | / | 4.9%
CN(C)S(=O)(=O)c1ccc(NC=O)cc1 | -1.3% | -0.7% | ? | / | -2.8%
O=C(c1ccco1)N1CCN(C(c2ccccc2F)c2nnnn2Cc2cccs2)CC1 (stereo not given) | 4.7% | 17.8µM* | -9.5% | -5.0% | 4.4%[38.3 µM]
Cc1nc2cnc(N3CCN(C)CC3)nc2n(Cc2ccc(F)cc2)c1=O | / | ? | 0.7% | / | 22.8%
C=CCn1c(SCc2nc3ccccc3[nH]2)nnc1-c1ccccn1 | -3.6% | 6.31µM* | 8.2% | -9.7% | 19.7%[38.3 µM]
Cc1ccc(C)c(S(=O)(=O)N/N=C/c2cccnc2)c1 | 3.9% | 8.91µM* | -5.2% | -10.3% | -1.8%
CO/N=C/CC(=O)c1cnc(-c2ccccc2)s1 | -2.4% | ? | 1.6%[46 µM] | / | 0.8%
CS(=O)(=O)N(CC(=O)NCCSCc1ccccc1)c1ccccc1 | -4.4% | 28.2µM* | / | / | 1.8%
SMILES | KinaseGlo FLuc | ALDH1A1 block | Lamin A splicing | HPGD block | IMPase Li cell
Clc1cccc(CN2CCC(Cc3ccccc3)CC2)c1 | / | 20µM* | ? | / | /
O=c1c([N+](=O)[O-])c(NC2CCCCC2)c2ccccc2n1-c1ccccc1 | -2.8% | ? | -8.7% | -28.1% | 13.2%
CCOC(=O)C1(Cc2ccccc2Cl)CCN(S(C)(=O)=O)CC1 | 2.8% | 10µM* | 1.1%[46 µM] | / | 5.2%
Cc1ccc(N/N=C2\CC(=O)c3ccccc32)cc1Cl | / | 25.1µM* | / | / | 8.2%
CC(=O)NC1=NC(=O)/C(=C/c2cn(C(C)=O)nc2-c2ccccc2)S1 | -2.5% | 10µM* | ? | / | -0.6%
Cn1c(CNC(=O)c2ccccc2F)nnc1SCC(=O)N1CCN(c2ccccc2)CC1 | -2.0% | ? | 29.1%[46 µM] | / | 5.6%
CC(=O)c1cc(CC=C(C)C)c(O)cc1O | 0.4% | -0.3% | 7.8% | 12.6µM* | 7.8%[38.3 µM]

Screening data: PubChem BioAssay, National Center for Advancing Translational Sciences (NCATS)
